Source: PubChem (National Center for Advancing Translational Sciences (NCATS))
Pf growth 96h: P. falciparum growth inhibition at 96 hours; P. falciparum luciferase reporter growth, 96 h; Potency, µM (doses to about 28.7 µM), for inactives: top-dose activity change, negative = inhibition, usual class: inhibitors; hit rate 6.9% among 320,000; also: potency is read from the fitted curve at half-maximal effect; % is scaled to controls: 0 for no effect and ±100 for the full control effect
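Compounds incubated with erythrocytes infected by luciferase-expressing P. falciparum (2% hematocrit, 0.05% parasitemia final) for 96 hours, 37 C in 5% CO2. Growth inhibition scored as decreased luciferase luminescence.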
Pf growth 48h: inhibits P. falciparum growth in the first generation, 48 h; AID 504832; P. falciparum luciferase growth in erythrocytes, 48 h; Potency, µM (top dose mostly 28.7 µM), for inactives: at the highest dose activity change, negative = inhibition, most hits filed as inhibitors; hit rate 5.9% among 310,000; also: potency is read from the fitted curve at half-maximal effect; % is scaled to controls: 0 for no effect and ±100 for the full control effect
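First compound was added to culture medium, then infected red cells at 0.1% parasitemia and 2% hematocrit (final). After incubation at 37 C under 5% CO2, luciferase detection reagent was dispensed and light output recorded.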
HCV inhibitor: HCV inhibition | Huh7.5.1 HCVcc-Cre infection, luciferase reporter, 44 h | Potency, µM (top dose mostly 41.8 µM), for inactives: top-dose activity change, negative = inhibition, hits mostly inhibitors | hit rate 3.4% among 340,000; also: potency is read from the fitted curve at half-maximal effect; % is scaled to controls: 0 for no effect and ±100 for the full control effect
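Reporter virus HCVcc-Cre (~0.5 moi) infects cells exposed to compound; seeding density 1,000 cells/well with 4 h settling beforehand. Luminescence, 15 sec read, taken 44 h post-infection following a 15 min RT substrate incubation.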
CHX counter: counter-screen for Shiga toxin inhibitors: cycloheximide protein synthesis inhibition; hit rate 12% among 300,000; max response, %; cell reporter, cycloheximide protein synthesis inhibition counterscreen; AID 2314; in the data active = max response mostly above about 13%, no sharp cut-off; inactive = mostly below about 14%; also: read at 38.3 µM for the half of the compounds with a filed dose; 0% is about no effect
HCMV antiviral: human cytomegalovirus inhibition; HFF cells, HCMV-luciferase reporter, 72 h; stronger effect = lower value; hit rate 4.5% among 410,000; activity change, negative = inhibition, % at 57.5 µM; in the data active = activity change below about -60%; inconclusive = no clear call, values can overlap the other calls; inactive = above about -39%; also: % is scaled to controls: 0 for no effect and ±100 for the full control effect
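Two-dose cell screen: HFF monolayers treated with compounds and infected with luciferase-expressing HCMV at 1 PFU/cell, 72 h at 37C, then lysed for luciferase measurement.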
Shiga toxin inh: inhibitors of Shiga toxin in Vero cells; Vero cells, Shiga toxin protein synthesis inhibition reporter; inhibition, % at 38.7 µM; hit rate 9.2% among 290,000; in the data active = inhibition mostly above about 28%, no sharp cut-off; inactive = mostly below about 43%; also: 0% is about no effect
* marks the source's active call; other numbers are inactive results; [ ] = another dose, or the depositor's remark. Sampled rows, rich in hits. Any-hit rate of the full collection: about 21%. Unless noted, calls follow the shape of the dose curve; as a rule, active = well fitted inhibition curve with a large enough effect; inconclusive = small, poorly fitted or top-dose-only effect, or another doubt; inactive = no such curve, though single readings can be large or run the other way.

Nc1c(C(=O)c2ccc(Br)cc2)oc2ccccc12 was read as Pf growth 96h -6%, Pf growth 48h 49%, HCV inhibitor -1%, CHX counter 30*, HCMV antiviral 78 and Shiga toxin inh 45*.
For COc1ccc(S(=O)(=O)N2CCOC23CCN(S(=O)(=O)c2ccc(F)cc2)CC3)cc1 the results were Pf growth 96h inconclusive, Pf growth 48h inconclusive, HCV inhibitor 2% and HCMV antiviral -26.
CCOC(=O)c1c(C)[nH]c(C(=O)COC(=O)c2ccccn2)c1C was read as Pf growth 96h 16%, Pf growth 48h -12%, HCV inhibitor -3%, CHX counter 38*, HCMV antiviral 10 and Shiga toxin inh 100*.
`CCC(=O)Nc1ccc2c(c1)ncn2-c1ccccc1` gave Pf growth 96h 16%, Pf growth 48h 54%, HCV inhibitor -3%, CHX counter 33*, HCMV antiviral -5 and Shiga toxin inh 85*.
O=C(N/N=C/C=C\c1ccco1)c1cccs1 was read as Pf growth 96h 9%, Pf growth 48h -2%, HCV inhibitor -7%, CHX counter 29*, HCMV antiviral 5 and Shiga toxin inh 82*.
For CCN(CC(=O)Nc1ccc(NC(C)=O)cc1)C(=O)c1ccc2c(c1)OCCO2 the results were Pf growth 96h inconclusive, Pf growth 48h -27%, HCV inhibitor 9% and HCMV antiviral -24.
Screening Brc1ccc(OCc2ccccc2)c(CNCC2CCCO2)c1 (stereo not drawn) returned Pf growth 96h 33%, Pf growth 48h -5%, HCV inhibitor -5%, CHX counter -3, HCMV antiviral -12 and Shiga toxin inh -11.
CCNc1nc(NC(C)(C)C)nc(N2CCCC2)n1 was read as Pf growth 96h -26%, Pf growth 48h 1.5µM*, HCV inhibitor inconclusive, CHX counter -3, HCMV antiviral -27 and Shiga toxin inh -4.
OC(Cn1c2ccccc2c2ccccc21)C[n+]1cccc2ccccc21 (stereo not drawn) was read as Pf growth 96h 3.3µM*, Pf growth 48h 6.6µM*, HCV inhibitor 9%, CHX counter 1, HCMV antiviral -27 and Shiga toxin inh -9.
Screening O=[N+]([O-])c1ccc(S(=O)(=O)N2CCn3cccc3C2c2ccc(Br)cc2)cc1 (stereo not drawn) returned HCMV antiviral -27.
COc1ccc(C(c2nnnn2CCc2ccccc2)N2CCN(C3CCCC3)CC2)cc1 (stereo not drawn) was read as Pf growth 96h -5%[5.75 µM], Pf growth 48h 8%, HCV inhibitor inconclusive, CHX counter 42*, HCMV antiviral 43 and Shiga toxin inh 60*.
Screening O=C(CSc1ccccc1)N1CCc2ccccc21 returned Pf growth 48h 207%, HCV inhibitor 17%, CHX counter 31*, HCMV antiviral 97 and Shiga toxin inh 93*.
N[C@H]1CC[C@@]23CCCN2C(=O)CCC[C@H]3[C@H]1Cc1ccccc1 was read as HCMV antiviral 15.
For COCCCNC(=S)NNC(=O)c1ccc(C(C)(C)C)cc1 the results were Pf growth 96h -19%, Pf growth 48h 4%, HCV inhibitor 8%, CHX counter 3, HCMV antiviral 4 and Shiga toxin inh -19.
Screening C[C@H]1CCCC(=O)CCC/C=C/c2c(O)cc(O)cc2C(=O)O1 returned CHX counter -4 and Shiga toxin inh -11.
For COCCNc1nc2nonc2nc1N1CCC(N(C)C)C1 (stereo not drawn) the results were Pf growth 96h 6.6µM*, Pf growth 48h -17%, HCV inhibitor 16%, CHX counter 5, HCMV antiviral 12 and Shiga toxin inh 15.
Screening CC1CCN(S(=O)(=O)c2ccc3c(c2)N(CC(=O)N(C)Cc2ccco2)C(=O)CO3)CC1 returned Pf growth 96h inconclusive, Pf growth 48h inconclusive, HCV inhibitor inconclusive, CHX counter 7, HCMV antiviral -13 and Shiga toxin inh -1.
Screening CN1C[C@@H]2[C@@H]3C(=O)N(Cc4ccccc4)C(=O)[C@@H]3[C@](Cc3ccccc3)(C1=O)N2C(=O)c1ccccc1 returned HCV inhibitor 19% and HCMV antiviral -32.
Cc1ccccc1CNC(=O)c1oc2c(c1C)-c1nn(Cc3ccc(Cl)cc3)cc1CC2 was read as HCMV antiviral -26.
